# CFTR F508del cor – CFTR F508del correction in bronchial cells | CFBE cells, YFP halide quenching; stimulated with forskolin plus potentiator P3; % fluorescence drop versus neutral controls | activity (quench increase), % at 7.58 µM | 0.36% of 350,000 active;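 active = mean added fluorescence quench of at least 8% versus neutral control, with both replicates also reaching 8%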;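 note: cells transiently co-express mutant CFTR-F508del with the halide-sensitive YFP; corrector assay measuring rescue of mutant channel to the surface after 24 h compound exposure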
# NRP1-CendR mod – NRP-1/CendR interaction modulation. 0.85% of 360,000 active. FAM-RPARPAR peptide binding to NRP-1, fluorescence polarization. O14786. inhibition, % at 25 µM;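 active = inhibition or corrected inhibition above about 18%, plus a signal ratio from 0.5 to 1.5, limit read from the data, passing the limit was not always enough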
# MPTP inh – permeability transition pore inhibition | inhibition, % at 10 µM | isolated mouse mitochondria, Ca2+ swelling absorbance, 30 min | 1.4% of 360,000 active;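 active = inhibition of 50% or more, scaled per plate between neutral and stimulator controls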;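 note: 0% = DMSO wells given calcium and 100% = 1 mM EGTA wells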
# ATG4B inhibitor – inhibitors of human ATG4B cysteine protease. Q9Y4P1. ATG4B cleavage of LC3-PLA2, NBD-HPC fluorescence, 1 h. inhibition, % at 8.33 µM. 0.51% of 340,000 active; in the data active = inhibition above about 40%
# Target sequence (Q9Y4P1 whole entry, looked up): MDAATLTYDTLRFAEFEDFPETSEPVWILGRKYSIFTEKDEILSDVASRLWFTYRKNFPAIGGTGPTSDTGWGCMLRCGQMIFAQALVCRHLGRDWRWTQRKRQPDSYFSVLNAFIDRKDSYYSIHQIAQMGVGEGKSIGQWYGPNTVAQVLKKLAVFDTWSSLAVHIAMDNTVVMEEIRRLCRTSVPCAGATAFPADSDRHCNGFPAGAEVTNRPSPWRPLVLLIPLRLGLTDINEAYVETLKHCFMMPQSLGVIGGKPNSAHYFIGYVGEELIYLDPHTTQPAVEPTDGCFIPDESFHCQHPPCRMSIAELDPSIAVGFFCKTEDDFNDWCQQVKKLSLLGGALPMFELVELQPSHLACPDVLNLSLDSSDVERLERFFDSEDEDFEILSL
# SKN-1 inh – blocks SKN-1 activity in C. elegans; C. elegans VP596 Pgst-4::GFP/RFP ratio, acrylamide-induced, 24 h; inhibition, % at 21.8 µM; 0.49% of 360,000 active; AID 624304;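 active = interference check ratio from 0.5 to 1.5 plus GFP to RFP signal ratio inhibition reaching or exceeding a fixed threshold, cut at about 30% in these data, passing the limit was not always enough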
# Rh123 counter – Rhodamine 123 counter-screen of mitochondrial pore hits | AID 624504 | shares compounds with MPTP inh | 78% of 5,000 active | isolated mitochondria, membrane potential, Rhodamine 123 fluorescence | inhibition, % at 10 µM; in the data active = inhibition above about 22%;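 note: 0% = DMSO vehicle and 100% = positive control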
# MPTP abs DR – dose response confirmation of mitochondrial permeability transition pore inhibitors; shares compounds with MPTP inh; isolated mitochondria swelling, absorbance; IC50, µM; 58% of 780 active; AID 651561; in the data active = IC50 below about 20 µM
# MPTP cs DR – counter-screen for mitochondrial permeability transition pore inhibitors, dose response | shares compounds with MPTP inh | isolated mitochondria counterscreen, fluorescence read-out | IC50, µM | 49% of 780 active | AID 651564; in the data active = IC50 below about 80 µM
# Starred values were filed as active, the others as inactive; i = inactive; x = not tested or not shown. The list is not random: actives were taken first. Their share in the collection is about 2.7%.
SMILES,CFTR F508del cor,NRP1-CendR mod,MPTP inh,ATG4B inhibitor,SKN-1 inh,Rh123 counter,others
COc1ccc(NC(=O)CCc2nc(-c3ccc(C)cc3)no2)cc1Cl,x,1,20,-11,-5,x,
COc1ccc(C#Cc2ccc([C@@H]3[C@H]4CN(C(=O)c5ccncc5)CCCCN4[C@H]3CO)cc2)cc1,4,x,x,x,x,x,
O=C(Cn1cnc2ccccc21)Nc1ccc(SC(F)F)cc1,3,5,93*,-1,-2,87*,
O=C(Nc1cccc(Cl)c1)c1ccc(F)c(S(=O)(=O)NCc2ccc3c(c2)OCO3)c1,x,-2,51*,-26,9,66*,
Cc1nc2ccccc2cc1OCc1ccccc1,x,3,92*,-1,32,100*,
N#Cc1c(NC(=S)NC(=O)c2ccccc2)sc2c1CCCC2,x,-8,86*,-8,-15,15,MPTP abs DR=i;MPTP cs DR=6.7*
O=C1C2CC=CCC2C(=O)N1c1ccc(NCCc2ccc(O)cc2)c([N+](=O)[O-])c1 (stereo not given),1,2,91*,-14,4,76*,
Cc1ccc(S(=O)(=O)N(C)C)cc1NC(=S)NC12CC3CC(CC(C3)C1)C2,0,-7,65*,-11,11,84*,
Cc1cc(C)c(NC(=S)NC(NC(=O)c2ccccc2)C(Cl)(Cl)Cl)c(C)c1 (stereo not given),x,-9,76*,-9,14,84*,
Nc1nc2ccccc2n1CCOc1ccccc1Cl,x,11,74*,-2,11,19,MPTP abs DR=9*;MPTP cs DR=27*
COCC#Cc1cnc2c(c1)C(=O)N([C@@H](C)CO)C[C@@H](C)[C@@H](CN(C)C(=O)C1CCCCC1)O2,2,x,x,x,x,x,
COC(=O)C(C(=O)OC)c1ncccc1[N+](=O)[O-],-2,5,2,-8,10,x,
Cn1c(=O)c(C#N)c(-c2ccc(F)cc2)c2cc(C(=O)c3cc(Cl)cc(Cl)c3O)cnc21,3,-2,95*,3,5,60*,
c1cc2c(cc1C1CCCCC1)c1c3n2CCCNC3CCC1 (stereo not given),x,-7,80*,1,7,-29,
CCOc1ccc(C(=O)Nc2sc3c(c2C(=O)OC)CC(C)(C)NC3(C)C)cc1,-4,-2,85*,-6,-9,2,MPTP abs DR=20*;MPTP cs DR=>80
C=CCN1C(=O)S/C(=C/c2ccc(Sc3nc4ccccc4[nH]3)o2)C1=O,x,-41,91*,-5,-3,88*,
CC1(C)CC(=O)C(C(C2=C(O)CC(C)(C)CC2=O)c2ccc(Br)s2)C(=O)C1 (stereo not given),x,-87,73*,30,19,80*,
COCCCNC(=S)N1CCN(c2nc(-c3ccc(Cl)cc3)cs2)CC1,x,-4,76*,x,16,78*,
C[C@@H]1CN([C@@H](C)CO)C(=O)c2cc(C#CC3(O)CCCC3)cnc2O[C@H]1CN(C)C(=O)C1CCCCC1,2,x,x,x,x,x,
Cc1sc2nc(CN3CCCC3)nc(N3CCN(C(=O)c4ccco4)CC3)c2c1C,1,-16,1,6,-6,x,
CCC(=O)N(CC)C[C@@H]1[C@@H](c2ccccc2)[C@H](CO)N1C(C)=O,-3,x,x,x,x,x,
CSc1ccc(/C=C/C(=O)Nc2ccccc2)cc1,3,-1,2,-1,4,x,
Cc1ccc(NC(=O)c2cc(S(=O)(=O)NCCC3=CCCCC3)ccc2F)cc1F,x,2,83*,-1,1,78*,
Cn1c(Cc2ccccc2)nnc1SCC(=O)Nc1ccccc1,-5,1,-2,2,6,x,
Cc1nn(-c2ccc(Cl)cc2)c2[nH]c(CCl)cc(=O)c12,1,1,81*,4,11,81*,
CCc1ccc(NS(=O)(=O)c2ccc(OC)c3ncccc23)cc1,-1,-2,-1,-3,5,x,
O=S(=O)(c1ccc(Cl)cc1)N1CCN(c2ccccn2)CC1,-4,7,1,-3,-10,x,
COc1ccccc1NC(=O)Cc1csc(NC(=S)Nc2ccccc2)n1,x,-8,79*,14,-27,71*,
COc1ccc(S(=O)(=O)N2CCCCCC2)cc1C(=O)OCC(=O)NC(N)=O,x,-2,-1,6,11,x,

# Screening data as filed in PubChem BioAssay.
